Several values for one entry are separate records, joined by “and”; a condition that tells them apart may be missing. Equal values may be shown once. Hit rate of the full screen: of about 16,000 compounds, about 2,600 (16%) were called active. Another 20% or so got no clear call; they are omitted. Not all results are given here. More than one record can exist for a structure, and the calls need not agree. Values without a mark were called inactive. The call rests on the fitted dose curve; in most records, active means well fitted curve in the direction sought with a large enough effect; inconclusive means small, poorly fitted or top-dose-only effect, or effect the other way; inactive means no such curve, though single readings can be large or run the other way.

For orientation: AC50 means the midpoint of the concentration-response curve, whichever way the signal moves.
On the % scale 0 is the no-effect control and ±100 the full control effect.

Sequence of Cytochrome P450 2D6 (Homo sapiens) (P10635 whole entry, looked up): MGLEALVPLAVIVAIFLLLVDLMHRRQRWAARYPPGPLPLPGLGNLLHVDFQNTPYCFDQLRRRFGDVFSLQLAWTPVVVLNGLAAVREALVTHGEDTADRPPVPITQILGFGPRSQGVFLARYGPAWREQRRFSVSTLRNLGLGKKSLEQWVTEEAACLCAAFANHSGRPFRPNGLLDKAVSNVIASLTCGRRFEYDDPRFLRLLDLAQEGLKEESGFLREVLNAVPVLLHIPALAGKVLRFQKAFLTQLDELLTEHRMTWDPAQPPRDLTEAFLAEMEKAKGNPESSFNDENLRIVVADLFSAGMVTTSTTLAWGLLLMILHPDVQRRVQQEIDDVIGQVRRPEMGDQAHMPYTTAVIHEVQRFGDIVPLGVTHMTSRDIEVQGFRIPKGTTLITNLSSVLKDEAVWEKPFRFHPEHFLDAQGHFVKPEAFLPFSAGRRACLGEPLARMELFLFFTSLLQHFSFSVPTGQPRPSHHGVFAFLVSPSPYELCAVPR

This assay addresses Cytochrome P450 2D6 (Homo sapiens) (UniProt P10635). The assay can be described thus: Cytochrome panel assay with activity outcomes. The conditions noted are these: recombinant CYP, pro-luciferin dealkylation, luminescence, p450-cyp2d6; series mostly up to 57.1 µM.
Regarding `CN(Cc1ccccc1)c1nc(-c2ccc([N+](=O)[O-])cc2)nc2ccccc12`, the AC50 entry is “inactive”.
The same measure, in the same setting: as for `O=c1onc2n1-c1cc(Br)ccc1OC2`, the entry is “inactive”.
The same measure, in the same setting: under `CCNc1nc(Sc2ccc(C)cc2)cc(C(F)(F)F)n1` stands “inactive”.
The same measure, in the same setting: under `COc1cccc(Cn2c(=O)c(-c3cccc(C#N)c3)nc3cnc(N4CCN(C)CC4)nc32)c1` stands “inactive”.
For `NC(N)=NC(N)=Nc1ccc(S(N)(=O)=O)cc1`, the activity, negative = inhibition is 4.99% [at 11.4 µM].
On to `CN1CCc2cc(Cl)c(O)cc2[C@H](c2ccccc2)C1`, for which the half-maximal activity concentration (AC50) is 0.631 µM (active).
Still for that read-out and setting: as for `CCOC(=O)c1cnn(-c2cc(Oc3ccccc3)ncn2)c1N`, the entry is “inactive”; as for `COc1[nH]c2ccc(F)cc2c1C(=O)OCC1CCN(CCNS(C)(=O)=O)CC1`, “inactive”; as for `Cn1cccc1C(=O)N1CCC2(CC1)CN(Cc1ccc(C#N)cc1)C2`, “inactive”.
For `CCC/C=C(\CCC)C(NS(=O)(=O)c1ccc(Cl)cc1)c1ccccc1` (stereo not drawn), the AC50 was 20 µM (active).
Still for that read-out and setting: as for `CCCN1C(=O)C2(/C(=C(\O)c3ccc4c(c3)OCCO4)C(=O)C(=O)N2CCCOC)c2ccccc21` (stereo not drawn), the entry is “inactive”; as for `CC(C)(Oc1ccc([C@@H]2CC2(Cl)Cl)cc1)C(=O)O`, “inactive”; as for `CN(C)CCCO[C@H]1[C@H]([C@H](O)CO)O[C@H]2OC(C)(C)O[C@@H]21`, “inactive”.
Still for that read-out and setting: as for `O=C(Nc1cccc(-c2nc3ncccc3o2)c1)c1sc2ccccc2c1Cl`, the entry is “inactive”; as for `COc1cc(N=c2ssnc2Cl)cc(OC)c1OC`, 3.16 µM (active); as for `Cc1ccc([N+](=O)[O-])cc1N=C(c1cccc([N+](=O)[O-])c1)N1CCOCC1`, “inactive”.
Consider `COc1ccccc1-c1nc(NCCNC(C)=O)c2ccccc2n1`, for which the half-maximal activity concentration (AC50) was 6.31 µM (active).
Still for that read-out and setting: under `O=C1NC(c2ccc(Br)cc2)Nc2sc3c(c21)CCC3` (stereo not drawn) stands “inactive”.
Same read-out and setting: as for `CC(C)NC(=O)N1CC[C@@]2(CCCN(C(=O)c3cccn3C)C2)C1`, the entry is “inactive”; as for `O=c1cnc2cncnc2n1Cc1ccccc1`, “inactive”.
For `CC1CCN(c2ccc(NC(=S)NC(=O)c3ccco3)cc2)CC1`, the AC50 result was “inactive”.
The same measure, in the same setting: under `COc1ccc(CN2C(=O)c3ccccc3C(/C=N\OCc3ccc(F)cc3)C2=O)cc1` (stereo not drawn) stands “inactive”; under `CCC[C@@H]1O[C@@H]2C[C@@H]3[C@H]4CCC5=CC(=O)C=C[C@@]5(C)[C@H]4[C@H](O)C[C@@]3(C)[C@@]2(C(=O)CO)O1`, “inactive”.
Turning to `O=C1c2ccccc2C(=O)c2c(NC3CCCCC3)ccc(Nc3ccc(S(=O)(=O)O)cc3)c21`, the activity, negative = inhibition was -10.8% [at 11.4 µM].
Turning to `CCOc1c(OC(C)=O)ccc(/C=C2\N=C(SCC)SC2=O)c1[N+](=O)[O-]`, the AC50 is 11.2 µM (active).
The same measure, in the same setting: as for `Cc1cc(N2C(=O)C(O)=C(C(=O)c3cccs3)C2c2cccc(O)c2)no1` (stereo not drawn), the entry is “inactive”.
As for `COc1cc(OC)c(C#N)c(S(=O)(=O)Cc2ccccc2)c1`, the AC50 result is “inactive”.
The same measure, in the same setting: as for `O=c1oc2c(CN3CCOCC3)c(O)ccc2c2ccccc12`, the figure is 2 µM (active).
For the compound `COc1cc(OC)c2cc(-c3ccncc3)cnc2c1`, the AC50 result is “inactive”.
Same read-out and setting: as for `CC(C)NC(=O)N1CCCC2(CCN(C(=O)c3cc(C(F)(F)F)cc(C(F)(F)F)c3)CC2)C1`, the entry is “inactive”; as for `CCNc1ncc2nc(-c3ccc(Cl)cc3)c(=O)n(C[C@H]3CCCO3)c2n1`, “inactive”.
Still for that read-out and setting: as for `CCOc1nc(N=C(N)N)nc2c(C)cccc12`, the entry is “inactive”; as for `Cc1c(-c2ccc(O)cc2)nn(-c2ccc(O)cc2)c1-c1ccc(OCCN2CCCCC2)cc1`, “inactive”; as for `COC(=O)[C@@]1(Cc2ccccc2)[C@H]2c3cc(C(=O)N4CCCC4)n(Cc4nc5ccccc5[nH]4)c3C[C@H]2CN1C(=O)c1ccccc1`, 7.94 µM (active).
On the same count and under the same terms, under `Cn1cc(-c2nc3cncnc3n(-c3ccccc3)c2=O)c2ccccc21` stands “inactive”; under `O=C(N/N=C/c1ccc(Cl)cc1)Nc1ccccc1`, “inactive”; under `COc1ccc(NC(=O)N2CCC3(CC2)CCN(C(=O)c2cccn2C)CC3)cc1`, “inactive”.
With `Cc1cc2c(nc1C)CCCN2C[C@H](O)CN1CCCc2nc(-c3ccc(Br)cc3)ccc21`, the AC50 was 3.16 µM (active) and the activity, negative = inhibition was -14.3% [at 11.4 µM].
On to `CCc1ccc(NC(=O)CS(=O)CC(=O)NCCCc2ccccc2)cc1` (stereo not drawn), for which the AC50 entry was “inactive”.
Turning to `COc1ccccc1NC(=O)N1CCC(c2nnc(SCC(N)=O)n2C)CC1`, the AC50 result was “inactive”.
The same measure, in the same setting: under `O=c1cc(CO)oc(CN2CCCC2)c1O` stands “inactive”.
Still for that read-out and setting: under `CC(=O)OC[C@H]1O[C@@H](O/N=C(\C)CCN2CCCc3nc(C)c(C)cc32)[C@H](OC(C)=O)[C@@H](OC(C)=O)[C@H]1OC(C)=O` stands 3.16 µM (active); under `CN(C)CC/C=C1\c2ccccc2COc2ccccc21`, 15.8 µM (active) and 3.16 µM (active) and 3.98 µM (active).
For `CC(=O)Nc1ccc2c(c1)C(=Nc1ccc(C(=O)O)cc1)c1ccccc1-2`, the activity, negative = inhibition was 13% [at 11.4 µM].
As to `C[C@@H]1CCCC(CC(=O)O)(CC(=O)O)C1`, the activity, negative = inhibition was 0.077% [at 11.4 µM].
For `O=c1c(-c2cc(F)cc(F)c2)nc2cnc(N3CCOCC3)nc2n1C[C@H]1CCCO1`, the AC50 entry is “inactive”.
Same read-out and setting: under `C=CCn1c(-c2cccn(Cc3ccccc3)c2=O)n[nH]c1=S` stands “inactive”; under `CCCCC1(C)OC(=O)C(=Cc2ccc(N(C)C)cc2)C(=O)O1` (stereo not drawn), “inactive”; under `CC(C)c1ccc(C2C(C#N)=C(N)N3C(=C2C#N)Sc2ccccc23)cc1` (stereo not drawn), “inactive”.
On the same count and under the same terms, under `CS(=O)(=O)N1CCC2(CC1)CN(Cc1cc(C(F)(F)F)cc(C(F)(F)F)c1)C2` stands 0.398 µM (active); under `CC(C)OC(=O)/C(=C\c1ccc2c(c1)c1ccccc1n2C)NC(=O)c1ccccc1`, “inactive”; under `c1ccc2c(NC3CC3)nc(-c3ccoc3)nc2c1`, “inactive”.
Same read-out and setting: under `N[C@@H](Cc1cnc[nH]1)C(=O)O` stands “inactive”; under `O=C(NC(Cc1ccccc1)C(=O)O)/C(=C\c1ccco1)NC(=O)c1ccc(Br)cc1` (stereo not drawn), “inactive”.
As for `N=C(N)SCc1ccc(Cl)cc1Cl` (tested in a mixture with another compound), the half-maximal activity concentration (AC50) was 3.16 µM (active).
Still for that read-out and setting: under `O=C(O)c1cccnc1Nc1cccc(C(F)(F)F)c1` stands “inactive”; under `COC(=O)c1cc2c(ccn2-c2ccc(F)cc2)n1CC(C)C`, “inactive”.

These data come from PubChem BioAssay AID1851 (National Center for Advancing Translational Sciences (NCATS), 2009).
